Common to all, as to test: NCI-60 one-dose screen, 48 h (100 = growth as untreated, 0 = no growth, -100 = all killed)
The subject of experiment [1] is SK-MEL-2 melanoma. To be noted: 10 µM unless noted.
In experiment [2] the test system is EKVX NSCLC. To be noted: 10 µM unless noted.
For experiment [3], the system named is SN12C renal. To be noted: 10 µM unless noted.
Experiment [4] relates to UO-31 renal. To be noted: 10 µM unless noted.
For experiment [5], the system named is TK-10 renal.
For experiment [6], the system named is ACHN renal. To be noted: 10 µM unless noted.
Experiment [7] deals with CAKI-1 renal. To be noted: 10 µM unless noted.
Experiment [8] relates to A498 renal. To be noted: 10 µM unless noted.
For experiment [9], the system named is CCRF-CEM leukemia. To be noted: 10 µM unless noted.
Experiment [10] concerns MOLT-4 leukemia. To be noted: 10 µM unless noted.

The structures appear in SMILES notation. Values joined by “and” are separate entries in the source; they are usually repeats but may differ in a detail not shown here. Identical values can stand only once. The panel holds about 83,000 compounds, 20% with a hit somewhere; the sample as a whole holds those more often.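 How to read the values: 0–100, growth inhibition (40 = 60% inhibited); 0, no net growth; -100 to 0, cell death (-40 = 40% of starting cells died; -100 = all dead).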 A number with no mark means an inactive call. Active and inactive are the calls of the source. The calls were made as follows: active = growth percent below 10; inactive = the rest.

With `COc1cc(NC(=O)CSc2nc3ccc(Cl)cc3c(=O)n2Cc2ccccc2)cc(OC)c1OC`, the growth in experiment [1] is 77.6%; in [2], 83.2%; in experiment [3], 88.5%; in experiment [4] it was 62.4%; in experiment [5] (10 µM unless noted), 72.9%; in [6] it was 57.6%. The growth in [7] was 76.9%; in [8], 11.7%; in experiment [9], 93.8%.
Turning to `O=C1NN(C(=O)c2ccccc2)C(c2ccc(Cl)c(Cl)c2)=C/C1=C\c1ccccc1[N+](=O)[O-]`, the growth in experiment [1] was 10.9% [6.75 µM]; in experiment [2], 32% [6.75 µM]; in [3] it was 30.7% [6.75 µM]; in experiment [4], -3.12% [6.75 µM] (active); in [5] (10 µM unless noted) it was 42.1% [6.75 µM]; in [6], 24% [6.75 µM]. Moreover, the growth was 24.1% [6.75 µM] in [7], -10.9% [6.75 µM] (active) in experiment [8] and 17.4% [6.75 µM] in experiment [9].
In the case of `Cc1cc(O)c2cc3c(O)c(O)ccc3cc2c1`, the growth in experiment [1] is 124%; in experiment [2] it was 106%; in [3] it was 112%; in [4], 102%; in experiment [5] (10 µM), 115%; in experiment [5] (100 µM), -14.3% (active) and -64.8% (active). Besides, the growth was 106% in [6]; 105% in [7]; 103% in [8]; 118% in experiment [9]; 105% in experiment [10].
As to `COc1cc(C2CC(c3cccc(Nc4ccnc5cc(Cl)ccc45)c3)=NN2C=O)cc(OC)c1OC` (centres undefined), the growth is -18.1% (active) in [1]; 32% in experiment [2]; 19.7% in experiment [3]; 2.53% (active) in experiment [4]; 2.13% (active) in experiment [5] (10 µM unless noted); -6.99% (active) in [6]. Also, the growth in experiment [7] was -31.1% (active); in experiment [8], -16.4% (active); in [9] it was 2.72% (active); in experiment [10], 9.97% (active).
Take `COc1cc([N+](=O)[O-])cc(OC)c1OC`: the growth in [1] is 114%; in [2], 104%; in experiment [3] it was 101%; in [4] it was 86.5%; in [5] (10 µM unless noted), 106%; in experiment [6] it was 119%. Also, the growth is 89.5% in [7], 79.9% in experiment [8], 105% in experiment [9] and 103% in experiment [10].
As to `COc1cc(NC(=O)CSc2nc3ccc(Cl)cc3c(=O)n2-c2ccccc2)cc(OC)c1OC`, the growth in experiment [1] is 99.8%; in experiment [2], 76.4%; in experiment [3] it was 94.3%; in [4], 51%; in experiment [5] (10 µM unless noted), 120%; in experiment [6] it was 92.1%. The growth was 83.3% in experiment [7], 46.6% in [8] and 70.5% in [9].
`CC1=CCC2C1CC=C(C)C(CC[C@H]1[C@@](C)(O)CCC3OC(C)(C)[C@H](OC(=O)c4ccccc4)CC[C@@]31C)C2(C)C` (some centres undefined): the growth is 81.3% in [1]; 69.6% in [2]; 80.6% in [3]; 80.8% in [4]; 97.5% in experiment [5] (10 µM unless noted); 94.1% in experiment [6]. Further, the growth was 67.7% in experiment [7], 110% in experiment [8] and 99.6% in experiment [9].
On to `CCn1c(Cc2ccccc2Nc2c(Cl)cccc2Cl)nnc1SCC(=O)Nc1ccccc1C(F)(F)F`, for which the growth in [1] was 79.9%; in experiment [2] it was 82.8%; in experiment [3], 77.1%; in [4], 74.8%; in experiment [5] (10 µM unless noted), 88%; in experiment [6], 106%. In addition, the growth was 87.1% in experiment [7], 64.5% in experiment [8], 108% in [9] and 70.2% in experiment [10].
Consider `O=C1OCC2=C1C(c1ccccc1)c1cc3c(cc1N2CCO)CCC3` (centres undefined), for which the growth in experiment [1] was 17.1%; in experiment [2], 22.7%; in experiment [3], 23.2%; in experiment [4] it was 38.1%; in experiment [5] (10 µM unless noted), 54.5%; in experiment [6], 29.7%. For the same molecule, the results for the growth in experiment [7] and in experiment [8] were 26.7% and -21.5% (active), respectively.
With `CCOC(=O)C1=C(C)NC(=S)NC1c1ccccc1` (centres undefined), the growth is 113% in experiment [1]; 97.6% in [2]; 103% in [3]; 76.4% in experiment [4]; 104% in [5] (10 µM unless noted); 99.6% in experiment [6]. Besides, the growth in experiment [7] is 87.5%; in [8], 86.3%; in experiment [9], 109%.
Consider `CCOC(=O)C1=C(C(=O)OCC)N(c2cc(OC)c(OC)c(OC)c2)C(N)=C(C#N)C1c1cc(=O)[nH]c2ccccc12` (centres undefined), for which the growth in experiment [1] was 115%; in experiment [2] it was 89.3%; in [3] it was 98.5%; in experiment [4], 76.8%; in experiment [5] (10 µM unless noted), 100%; in experiment [6] it was 97.6%. Further, the growth in experiment [7] is 87%; in [8] it was 78.1%; in experiment [9], 113%; in experiment [10], 100%.
On to `NS(=O)(=O)c1ccc(CCn2c(SCC(=O)N/N=C/c3cc4ccccc4[nH]3)nc3ccccc3c2=O)cc1`, for which the growth in [1] is 25.7%; in experiment [2], 85.3%; in experiment [3] it was 73.4%; in experiment [4], 67%; in experiment [5] (10 µM unless noted), 102%; in experiment [6], 93.9%. Also, the growth was 82.5% in [7], 102% in [8], 35% in [9] and 23.1% in [10].
`CCN(CC)c1ccc(/C=N/NC(=O)c2ccc(S(C)(=O)=O)cc2)c(O)c1`: the growth in [1] is 19.5%; in [2], 15.5%; in experiment [3] it was 31.2%; in experiment [4], -1.73% (active); in experiment [5] (10 µM unless noted), 30.5%; in [6], 17.1%. Further, the growth is 20.4% in [7], 45.3% in experiment [8], 6.94% (active) in experiment [9] and 2.7% (active) in [10].
For the molecule `CCN1C(=O)/C(=C/N2N=C(c3ccc(Cl)cc3)CC2c2ccc(OC)cc2)SC1=S` (centres undefined), the growth in [1] was 84.4%; in experiment [2], 93.6%; in [3] it was 86.2%; in [4], 71.1%; in [5] (10 µM unless noted), 102%; in [6], 94.1%. In addition, the growth was 91.6% in experiment [7], 64.4% in experiment [8], 100% in experiment [9] and 73.4% in [10].
